# According to PubChem BioAssay (EPA / NIEHS):
# Active and inactive are the calls of the source. The calls were made as follows: active = hit-call score of the fitted dose curve at least 0.9, where 1 is the maximum; inactive = score below 0.9.
# Assay: CEETOX_H295R_PROG: CeeTox H295R High-throughput Steroidogenesis Assay for Progesterone (PROG) (AID 2283442);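 as to AC50: human H295R adrenal cells primed with 10 µM forskolin before dosing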
# Details: actives raise or lower the signal
# Procedure: CEETOX_H295R is a cell-based, multiplexed-readout assay that uses H295R, a human adrenal gland cell line, with measurements taken at 48 hours after chemical dosing in a 96-well plate.CEETOX_H295R_PROG is one of 23 assay component(s) measured or calculated from the CEETOX_H295R assay. It is designed to make measurements of hormone induction, a form of inducible reporter, as detected with absorbance signals by HPLC-MS-MS technology.Data from the assay component CEETOX_H295R_PROG was analyzed into 1 assay endpoint. This assay endpoint, CEETOX_H295R_PROG, was analyzed with bidirectional fitting relative to DMSO as the negative control and baseline of activity. Using a type of inducible reporter, gain or loss-of-signal activity using HPLC-MS-MS was used to understand synthesis of Progesterone in H295R cell line at 48hr of chemical exposure. To generalize the intended target to other relatable targets, this assay endpoint is annotated to the steroid hormone intended target family, where the subfamily is progestagens.
# Cell culture and media preparation procedures were conducted in accordance with OECD Test No. 456 guidelines, with minor modifications. H295R cells (ATCC CRL-2128) were expanded for 5 passages and frozen in batches in liquid nitrogen. Prior to the steroidogenesis assay, H295R cells were thawed and passed at least 4 times. The maximum passage was 10. Cells were maintained in a 1:1 mixture of DMEM/F12 supplemented with 5ml/L ITS+ Premix (BD Bioscience) and 12.5 ml/L Nu-Serum (BD Bioscience). After seeding cells into 96-well plates at 50-60% confluency, cells were allowed to adhere overnight. Prior to chemical testing, culture medium was replaced with 175 uL medium containing 10 uM forskolin to stimulate steroidogenesis for 48 hours. Following prestimulation, forskolin medium was replaced with medium containing test chemical solubilized in DMSO (ensuring a final concentration of 0.1% DMSO). Test chemicals were incubated for 48 hours, then the medium was removed and split into 2 vials containing approximately 75uL each, and stored at -80 C prior to hormone analysis. For steroid quantification, media samples were shipped to OpAns, LLC (Durham, NC) on dry ice, and samples were thawed to room temperature prior to liquid-liquid extraction. Steroid hormones were extracted from media samples using methyl tertbutyl ether (MTBE). An extra derivatization with dansyl chloride was included for estrogen (estrone and estradiol) detection only. Steroid hormones were separated by HPLC, eluted using a reverse phase C18 gradient with electrospray positive ionization, followed by quantification by tandem mass spectrometry (MS/MS). Data were acquired on a MassHunter Workstation Acquisition version B03.01 (Agilent Technologies, Inc.) and processed using MassHunter Quantitative Analysis for QQQ. Accuracy was determined for each hormone analyte from 3 standards to determine upper and lower limits of quantification (ULOQ and LLOQ, respectively) using a 7-point standard curve. Precision and accuracy of the extraction and quantification methods were calculated as the percent relative standard deviation (%RSD) of the spiked standards and percent spiked standard recovered, respectively. The goal was to achieve 100% accuracy (i.e., recover all spiked-in standard at quantification with minimal loss during run time) and good precision (i.e., have %RSD <15% to ensure reproducibility). Test medium was removed following chemical exposure, and cell viability was evaluated in the same wells by MTT. MTT procedures were as follows: after removal of test medium, 500 uL of 0.5 mg/ml of 3-[4,5-dimethylthiazol-2-y]2,5-diphenyltetrazoliumbromide solution was added to the cells. Following a 4-hour incubation at 37 C and 5% CO2 to allow formazan-crystal formation, the MTT solution was removed and blue formazan salt crystals were solubilized using 500uL anhydrous isopropanol with shaking for 20 minutes. Absorbance was read at 570 and 650nm using a Packard Fusion microplate reader. […]
SMILES,AC50,outcome
O=c1c(-c2ccc(O)cc2)coc2cc(O)cc(O)c12,12400 nM (active),
Cc1cc2c(cc1C(F)(F)F)N(C(=O)Nc1ccc(Oc3cccnc3C)nc1)CC2,257 nM (active),
Cc1ccc2oc(CN(Cc3ccccc3)C(=O)Nc3c(F)cc(F)cc3F)c(-c3ccc(Cl)cc3)c2c1,505 nM (active),
CCCCOC(=O)c1ccc(O)cc1,3600 nM (active),
C[C@]12CC[C@@H]3c4ccc(O)cc4CC[C@H]3[C@@H]1CC[C@H]2O,2000 nM (active),
CO[C@H]1/C=C/O[C@@]2(C)Oc3c(C)c(O)c4c(O)c(c(/C=N/N5CCN(C)CC5)c(O)c4c3C2=O)NC(=O)/C(C)=C\C=C\[C@H](C)[C@H](O)[C@@H](C)[C@@H](O)[C@@H](C)[C@H](OC(C)=O)[C@@H]1C,,inactive
O=C(Nc1ccc(Cl)cc1)Nc1ccc(Cl)c(Cl)c1,318 nM (active),
Clc1cc(Cl)c2c(c1)N=C1CCCCCN1C2,,inactive
C[C@]12CC[C@@H]3c4ccc(O)cc4CC[C@H]3[C@@H]1CCC2=O,849 nM (active),
O=C(O)Cn1c(=O)n(Cc2ccc(Br)cc2F)c(=O)c2ccc(Cl)cc21,73300 nM (active),
COc1cccc([C@H](O)C2CCN(CCc3ccc(F)cc3)CC2)c1OC,405 nM (active),
CC(C)(C)c1cc(/C=C2\SC(N)=NC2=O)cc(C(C)(C)C)c1O,897 nM (active),
CCCCCCCCCCCC[N+](C)(C)C,,inactive
Cc1c2ccccc2c(C)c2c1ccc1ccccc12,,inactive
CC(=O)N1CCN(c2ccc(OC[C@H]3CO[C@](Cn4ccnc4)(c4ccc(Cl)cc4Cl)O3)cc2)CC1,,inactive
Oc1ccc2ccccc2c1,,inactive
O=C1CCC(C2CCCCC2)CC1,,inactive
Clc1ccccc1C(c1ccccc1)(c1ccccc1)n1ccnc1,7.34 nM (active),
CCCCCCCCN(C)CCCCCCCC,,inactive
OC12N=C(c3ccccc3)SC1Cc1cc(Cl)ccc12 (configuration not stated),,inactive
CCCCCCCC[Si](OCC)(OCC)OCC,,inactive
CCCCCCCCOC(=O)c1cc(O)c(O)c(O)c1,2440 nM (active),
Cc1oc2c(NC(=O)c3c(Cl)cccc3Cl)cccc2c1C(C)(C)O,,inactive
NC(=O)c1nc(-c2cccc(-c3cc(F)ccc3OCC(F)(F)C(F)(F)F)c2)n[nH]1,,inactive
CC(C)(c1cc(Br)c(O)c(Br)c1)c1cc(Br)c(O)c(Br)c1,4870 nM (active),
CN1C(=O)N(c2ccccc2Br)Cc2cnc(Nc3ccc4c(c3)OCC(CO)O4)nc21 (configuration not stated),661 nM (active),
O=C1c2ccccc2C(=O)N1CCc1noc(-c2ccc(CN3CCCCCC3)s2)n1,,inactive
